# Among all 350,000 compounds or so, about 9,900 (2.8%) were called active. Inconclusive results (about 15%) are left out. Shown is part of a subset that was picked to be rich in actives. A number with no mark means an inactive call. Calls follow the shape of the dose curve; as a rule, active = well fitted activation curve with a large enough effect; inconclusive = small, poorly fitted or top-dose-only effect; inactive = no such curve, though single readings can be large or run the other way.
# Experiment: A quantitative high throughput screen for small molecules that induce DNA re-replication in MCF 10a normal breast cells. Also: nearly all actives have a fitted effect of over 50% in size. As to activity, positive = re-replication: % of control where 0% means no effect.
# Conditions: MCF 10A DNA re-replication, Hoechst nuclear intensity, 48 h; series mostly up to 46.1 µM; activity, positive = re-replication: at the top concentration
# Potency is read from the fitted curve at half-maximal effect.
Compound,Potency,"activity, positive = re-replication [%]"
CC1CN(C(=O)c2ccc([N+](=O)[O-])s2)CC(C)O1 (centres undefined),,4.26
Cn1nc(-c2ccccc2)c(CO)c1Sc1ccccc1,,2.31
COc1ccc(S(=O)(=O)Nc2ccc3cn[nH]c3c2)cc1[N+](=O)[O-],,-2.12
CCS(=O)(=O)Nc1cccc(-c2cc(-c3ccccc3)c3cc(C)ccc3n2)c1,14.6 µM (active),
CC(=O)Nc1cc(C(=O)O)ccc1S(=O)(=O)c1ccc(Cl)cc1,,-4.11
CCn1nc(C)c(/C=N/NC(=O)Cc2ccc(Cl)cc2)c1C,,-0.496
COc1ccccc1C(CNC(=O)c1cccc(S(=O)(=O)Nc2ccc(F)cc2)c1)N(C)C (centres undefined),,-2.12
Cc1ccc(O)c(CNc2nc3ccccc3[nH]2)c1,,8.95
CCOc1cc(/C=C/C(=O)OCC(=O)NCCN2C(=O)CSC2=O)ccc1OCC(C)C,,-2.28
Cc1cccc(NC(=O)/C(=C\c2ccco2)NC(=O)c2ccccc2)c1,,4.86
O=C(CN1C(=O)NC2(CCCCCC2)C1=O)NCc1ccc(F)cc1,,-0.62
O=C(N/N=C/c1cccnc1)c1cc2ccccc2cc1O,,-15.4
O=C(Nc1nc2ccc([N+](=O)[O-])cc2s1)c1ccc(S(=O)(=O)N2CCCc3ccccc32)cc1,2.59 µM (active),
COc1cccc(NC(=O)CN(C)CC(=O)Nc2ccc3c(c2)CCC3)c1,0.651 µM (active),
CCCN1CCn2c3c(c4cc(Br)ccc42)CCCC31 (centres undefined),23.1 µM (active),
N#CCC(=O)N/N=C/c1ccc(SCC(=O)Nc2ccccc2)o1,,-2.9
Cc1ccc(C(C)C)cc1OCC(=O)Nc1ccccc1N1CCCC1,20.6 µM (active),
Fc1ccccc1-c1cc2cc3c(cc2cn1)OCO3,,20.3
CCCN(C(=O)COC(=O)CNS(=O)(=O)c1ccc(NC(C)=O)cc1)C1CCS(=O)(=O)C1 (centres undefined),,-8.12
NC(CSC1(c2ccccc2)c2ccccc2-c2ccccc21)C(=O)O (centres undefined),,1.81
COC(=O)Cc1ccc(OC(=O)C2CCN(S(=O)(=O)c3ccc(OC)c(OC)c3)CC2)cc1,,3.06
CN(C(=O)c1cccc(NC(=O)Cc2ccc(NC(=O)C3CCCN(C(=O)C4CCCC4)C3)cc2)c1)C1CCC1 (centres undefined),,1.82
COc1ccc(-c2csc(N3CCN(Cc4ccc5c(c4)OCO5)CC3)n2)cc1,,0.265
COc1ccc2[nH]c3c(c2c1)CCN1C(=O)C(CC(=O)NCCCN(C)C)C[C@H](C(=O)N2CCOCC2)[C@@]31CCC1CCCC1 (some centres undefined),,10.8
O=C(Nc1cc(S(=O)(=O)N2CCOCC2)ccc1N1CCOCC1)c1c(F)cccc1Cl,,5.34

Compound,Potency,"activity, positive = re-replication [%]"
CCOc1cc(C(=O)N(Cc2ccccc2)c2ccc(C)cc2)ccc1OCC(=O)N1CCOCC1,,2.29
COc1cc(/C=C/C(=O)OCC(=O)c2ccccc2)cc(OC)c1OC,,-2.78
CCOC(=O)c1c(C)[nH]c2c1-c1ccccc1C(=O)C2=O,1.3 µM (active),
O=C1CCC/C=C/C[C@@H](CC(=O)N(CCO)Cc2ccccc2)C(=O)NC[C@H](c2ccccc2)O1,,-4.51
Cc1ccc2c(CN3CCN(S(=O)(=O)c4ccccc4C(F)(F)F)CC3)cc(=O)oc2c1,,0.766
O=C(OCC(=O)N1CCCCC1)c1ccc(OC(F)(F)F)cc1,,1.12
CCCCCCCCNS(=O)(=O)CCNC1CCCCC1,,-22.3
CCC1([N+](=O)[O-])COC(c2ccc(C(C)C)cc2)OC1 (centres undefined),,1.18
Cc1ccc(C(=O)N/C(=C\c2cn(C)c3ccccc23)C(=O)N2CCN(C)CC2)cc1,,0.634
COc1ccc(CCn2c(=N)c(C(=O)NCc3ccco3)cc3c(=O)n4cccc(C)c4nc32)cc1,18.4 µM (active),
Cc1cccc(N=C2NC(=O)/C(=C/c3cn(C)c4ccccc34)S2)c1,10.3 µM (active),
CCc1ccc(CNC(=O)C2CC(=O)N(CCc3ccc(C)cc3)C2)cc1 (centres undefined),,-6.43
O=C(COC(=O)/C=C/c1cccc(Cl)c1)NCc1cccs1,,6.71
O=C(CNC(=O)c1ccco1)NNC(=O)c1ccc(Br)cc1,,-8.12
Fc1ccc(N2N=C(c3cccs3)CC2c2ccco2)c(F)c1 (centres undefined),7.31 µM (active),
CC1(C)C(=O)CCC2(C)C1=CCC1C2C(=O)CC2(C)C1CCC2(O)C(=O)CO (centres undefined),,-0.698
OC1CCCN(c2ncnc3c2nnn3Cc2c(F)cccc2Cl)C1 (centres undefined),16.4 µM (active),
Cn1c(C(=O)NCCc2ccsc2)cc2c(=O)n(C)c3ccccc3c21,,4.88
CN(C)S(=O)(=O)c1cccc(-c2nn(-c3ccccc3)cc2/C=C2\SC(=S)N(CC(=O)O)C2=O)c1,,6.32
COc1cccc2cc(S(=O)(=O)c3ccc(C)cc3)/c(=N/NS(=O)(=O)c3ccc(C)cc3)oc12,,18.1
Cc1cccc(NC(=S)NC(=O)c2ccc(Br)o2)c1,,19.9
CCCn1c(=NC(C)=O)c(C(=O)OCC)cc2c(=O)n3ccccc3nc21,,-5.83
Cc1ccc(C(=O)NCC(c2cccs2)N(C)C)cc1S(=O)(=O)N1CCOCC1 (centres undefined),,26.2
O=C(CCNC(=O)c1ccccc1)Nc1nc2ccccc2s1,,0.61

# Reference: PubChem BioAssay AID624296 (National Center for Advancing Translational Sciences (NCATS), 2012)
